Counter-ions that a name gives are not always drawn.
Tested on: MDA-MB-468
Experiment: phospho-S6 immunofluorescence (DAPI-normalised), per-plate z-score; higher = higher phospho-S6 signal (less pathway suppression)
Settings: 24 h
Description: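 GPCR-targeted compound library (MedChemExpress HY-L006) tested on MDA-MB-468 PTEN-null TNBC cells in 384-well plates at 0.1, 1 or 10 uM, combined with vehicle, GDC0941 450 nM or lapatinib 1 uM, for 24 h. Phospho-S6 (S240/244) immunofluorescence normalised to DAPI and expressed as a per-plate z-score; values are the mean of biological triplicates.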

Compound	phospho-S6 immunofluorescence (z-score) (co-treatment: GDC0941 450 nM)	phospho-S6 immunofluorescence (z-score) (co-treatment: lapatinib 1 uM)	phospho-S6 immunofluorescence (z-score) (co-treatment: vehicle)
COc1cc(C(=O)NS(=O)(=O)c2ccccc2C)ccc1Cc1cn(C)c2ccc(NC(=O)OC3CCCC3)cc12 [Zafirlukast] (compound 10 µM)	-2.01	-0.41	0.19
CC1(C)C(=O)N(CCN2CCC(C(=O)c3ccc(F)cc3)CC2)c2ccccc21 (compound 10 µM)	-0.29	-0.77	0.28
O=C(Nc1cc(Cl)cc(Cl)c1)[C@H]1CCCC[C@H]1C(=O)O (compound 10 µM)	0.83	0.12	0.42
CC(=O)OCC(=O)[C@@]1(O)[C@H](C)C[C@H]2[C@@H]3CCC4=CC(=O)C=C[C@]4(C)[C@@]3(F)[C@@H](O)C[C@@]21C [Dexamethasone (acetate)] (compound 10 µM)	0.07	0.45	1.18
CC[C@H](C)[C@@H]1NC(=O)[C@H](Cc2ccc(OC)cc2)NC(=O)CCCSC[C@@H](C(=O)N2CCC[C@H]2C(=O)N[C@@H](CC(C)C)C(=O)NCC(N)=O)NC(=O)[C@H](CC(N)=O)NC(=O)[C@H](CCC(N)=O)NC1=O [Carbetocin] (compound 10 µM)	0.31	-0.07	0.3
CCCNS(=O)(=O)Nc1ncnc(OCCOc2ncc(Br)cn2)c1-c1ccc(Br)cc1 [Macitentan] (compound 10 µM)	0.32	0.71	-0.16
O=C(Nc1ccc([N+](=O)[O-])cc1O)Nc1ccccc1Br (compound 10 µM)	-1.44	0.89	-0.39
C[C@@H](OC[C@@]1(c2ccccc2)CC[C@]2(CCC(=O)N2)CN1)c1cc(C(F)(F)F)cc(C(F)(F)F)c1 [Rolapitant] (compound 10 µM)	-4.35	-3.8	-0.65
C[C@]12CCC(=O)C=C1CC[C@@H]1[C@@H]2C(=O)C[C@@]2(C)[C@H]1CC[C@]2(O)C(=O)CO [Cortisone] (compound 10 µM)	0.47	0.58	1.14
COc1cc2c(NC3CCN(C(C)C)CC3)nc(N3CCC(F)(F)CC3)nc2cc1OCCCN1CCCC1 (compound 10 µM)	1.81	3.34	1.97
NC(=O)[C@@H]1CCCC[C@@H]1C(=O)Nc1ccc(Cl)c(Cl)c1 (compound 10 µM)	0.33	-0.14	0.47
Cc1ccc(S(=O)(=O)N2CCCC2c2ccc(F)cc2)cc1 (centres undefined) (compound 10 µM)	-2.47	0.46	-1.81
CCOC(=O)N1CCC(NCCNC(=O)c2ccccc2C)CC1 (compound 10 µM)	0.96	-0.15	1.13
Cc1c(-c2ccccc2)oc2c(C(=O)OCCN3CCCCC3)cccc2c1=O [Flavoxate (hydrochloride)] (compound 10 µM)	0.25	0.29	0.07
CC(C)NC[C@H](O)COc1ccc(CCOCC2CC2)cc1 [Levobetaxolol (hydrochloride)] (compound 10 µM)	-0.39	-0.2	-0.19
O=C(Nc1cccc2c(=O)cc(-c3nnn[nH]3)oc12)c1ccc(OCCCCc2ccccc2)cc1 [Pranlukast (hemihydrate)] (compound 10 µM)	1.61	1.07	0.31
CCN(CC)CCNC(=O)c1cc(Cl)c(N)cc1OC [Metoclopramide (hydrochloride hydrate)] (compound 10 µM)	-0.35	0.77	0.05
O=C(NCCCN1CCC2(CC1)OCc1ccccc12)[C@H]1CCCN1Cc1ccccc1 (compound 10 µM)	-1.61	-1.57	-0.4
COC(=O)[C@@H]1[C@H]2C[C@H]3c4[nH]c5ccccc5c4CCN3C[C@@H]2CC[C@@H]1O [Yohimbine (Hydrochloride)] (compound 10 µM)	0.62	0.56	1.59
COc1nc(C)cnc1NS(=O)(=O)c1cccnc1-c1ccc(-c2nnco2)cc1 [Zibotentan] (compound 10 µM)	-2.05	-0.19	-2.06
COc1cc(C(C)=O)ccc1OCCCN1CCC(c2noc3cc(F)ccc23)CC1 [Iloperidone] (compound 10 µM)	0.52	-0.23	0.38
Cc1cc(O[C@@H](CCC(F)(F)F)c2ccc(C(=O)NCCC(=O)O)cc2)cc(C)c1-c1ccc(C(C)(C)C)cc1 [Adomeglivant] (compound 10 µM)	-4.72	-7.2	-6.79
CN(C)CCOC(c1ccccc1)c1ccccc1.Cn1c(=O)c2[nH]c(Cl)nc2n(C)c1=O [Dimenhydrinate] (compound 10 µM)	-1.22	0.01	-0.02

From the supplement of paper PMC7411640
